Test results from the supplement of paper PMC10849652.
The full data set covers some 7,900 targets. This sample favours those with a hit. About 0.6% of all pairs of compound and target were hits.

Compound: Cn1cncc1[C@@](N)(c1ccc(Cl)cc1)c1ccc2c(c1)c(-c1cccc(Cl)c1)cc(=O)n2C [tipifarnib]
Assay: log2 fold change, soluble protein after heating vs DMSO (PISA); higher = thermal stabilisation; K562 cells, 10 uM, 30 min; active = over 0.2 and 3.5 SD of the protein, either way, in both replicates (recomputed)
How it was run: (§1)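 Values are thermal stability changes relative to control samples and are taken from duplicates. They are stated as log2 fold changes. Before quantification by TMTpro 16plex LC-MS/MS with equalised channel sums, K562 cells at 2×10^6 cells/mL were treated with 10 μM compound for 30 min, heated in aliquots for 3 min across 48°C-58°C, pooled, extracted in PBS with 0.5% NP-40 at 4°C, and centrifuged at 21,000xg for 90 min to give the soluble supernatant.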

Chain of UniProt Q6P9B9 (Q6P9B9 whole entry, looked up): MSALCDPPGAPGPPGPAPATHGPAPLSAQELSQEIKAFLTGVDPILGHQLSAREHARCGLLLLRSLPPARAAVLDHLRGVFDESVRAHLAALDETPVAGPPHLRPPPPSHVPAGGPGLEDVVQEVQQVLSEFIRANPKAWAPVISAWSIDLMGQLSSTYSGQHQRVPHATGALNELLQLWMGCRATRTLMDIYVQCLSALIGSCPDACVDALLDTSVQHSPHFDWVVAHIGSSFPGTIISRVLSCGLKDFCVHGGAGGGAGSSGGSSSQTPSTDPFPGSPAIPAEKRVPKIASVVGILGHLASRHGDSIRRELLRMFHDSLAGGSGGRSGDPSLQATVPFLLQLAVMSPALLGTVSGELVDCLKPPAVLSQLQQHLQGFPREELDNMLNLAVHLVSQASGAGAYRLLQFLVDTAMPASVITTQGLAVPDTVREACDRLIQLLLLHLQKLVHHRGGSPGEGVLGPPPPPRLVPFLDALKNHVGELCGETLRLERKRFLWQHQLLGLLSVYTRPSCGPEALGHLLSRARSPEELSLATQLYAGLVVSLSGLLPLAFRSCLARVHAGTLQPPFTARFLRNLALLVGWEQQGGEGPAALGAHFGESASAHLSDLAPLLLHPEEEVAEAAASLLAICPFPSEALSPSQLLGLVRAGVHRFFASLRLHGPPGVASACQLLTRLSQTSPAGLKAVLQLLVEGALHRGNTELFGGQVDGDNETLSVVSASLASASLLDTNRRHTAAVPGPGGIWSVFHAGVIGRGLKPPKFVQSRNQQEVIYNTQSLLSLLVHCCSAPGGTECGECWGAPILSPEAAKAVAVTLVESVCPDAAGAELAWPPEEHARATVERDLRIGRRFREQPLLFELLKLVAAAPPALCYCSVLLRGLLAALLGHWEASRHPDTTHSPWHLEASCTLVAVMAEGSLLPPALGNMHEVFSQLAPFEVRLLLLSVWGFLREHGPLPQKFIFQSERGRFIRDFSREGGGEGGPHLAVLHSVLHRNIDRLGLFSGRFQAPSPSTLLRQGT
Chain of UniProt P27816 (P27816 whole entry, looked up): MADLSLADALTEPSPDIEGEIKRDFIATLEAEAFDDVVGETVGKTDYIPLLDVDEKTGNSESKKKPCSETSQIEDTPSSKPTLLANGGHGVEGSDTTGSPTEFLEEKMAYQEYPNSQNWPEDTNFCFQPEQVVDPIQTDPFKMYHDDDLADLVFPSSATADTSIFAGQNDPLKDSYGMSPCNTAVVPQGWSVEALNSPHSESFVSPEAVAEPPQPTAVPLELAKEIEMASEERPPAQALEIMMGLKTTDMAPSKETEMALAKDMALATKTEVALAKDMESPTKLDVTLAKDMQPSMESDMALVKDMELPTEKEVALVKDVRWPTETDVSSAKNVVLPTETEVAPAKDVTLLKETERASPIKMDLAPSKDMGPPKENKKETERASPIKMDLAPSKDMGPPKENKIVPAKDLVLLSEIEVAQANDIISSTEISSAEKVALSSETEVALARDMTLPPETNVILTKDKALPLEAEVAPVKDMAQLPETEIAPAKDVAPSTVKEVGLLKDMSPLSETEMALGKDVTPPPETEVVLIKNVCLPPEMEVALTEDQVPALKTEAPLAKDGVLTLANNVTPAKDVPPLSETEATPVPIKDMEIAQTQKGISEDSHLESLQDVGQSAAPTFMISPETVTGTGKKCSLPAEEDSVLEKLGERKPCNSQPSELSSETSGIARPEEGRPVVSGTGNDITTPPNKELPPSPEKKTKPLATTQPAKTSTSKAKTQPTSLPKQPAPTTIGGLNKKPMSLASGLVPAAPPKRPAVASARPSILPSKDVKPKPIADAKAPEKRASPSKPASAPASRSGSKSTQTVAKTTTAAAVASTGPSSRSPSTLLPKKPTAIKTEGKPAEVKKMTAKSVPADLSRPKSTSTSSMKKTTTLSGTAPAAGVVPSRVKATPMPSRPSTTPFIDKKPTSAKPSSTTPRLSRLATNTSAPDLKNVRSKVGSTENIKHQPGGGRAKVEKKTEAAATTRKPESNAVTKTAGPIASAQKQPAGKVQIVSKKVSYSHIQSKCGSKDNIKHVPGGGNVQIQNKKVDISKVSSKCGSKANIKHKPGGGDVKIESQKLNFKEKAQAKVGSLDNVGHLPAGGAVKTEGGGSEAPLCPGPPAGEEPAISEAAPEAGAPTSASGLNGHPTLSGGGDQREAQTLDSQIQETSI
Chain of UniProt Q9NX70 (Q9NX70 whole entry, looked up): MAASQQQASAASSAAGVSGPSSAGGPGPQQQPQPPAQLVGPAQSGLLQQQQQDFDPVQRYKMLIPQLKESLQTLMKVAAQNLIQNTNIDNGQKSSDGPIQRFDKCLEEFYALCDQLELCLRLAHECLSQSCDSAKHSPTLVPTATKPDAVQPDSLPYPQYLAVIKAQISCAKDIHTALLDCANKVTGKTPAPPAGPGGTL
Chain of UniProt Q8WYH8 (Q8WYH8 whole entry, looked up): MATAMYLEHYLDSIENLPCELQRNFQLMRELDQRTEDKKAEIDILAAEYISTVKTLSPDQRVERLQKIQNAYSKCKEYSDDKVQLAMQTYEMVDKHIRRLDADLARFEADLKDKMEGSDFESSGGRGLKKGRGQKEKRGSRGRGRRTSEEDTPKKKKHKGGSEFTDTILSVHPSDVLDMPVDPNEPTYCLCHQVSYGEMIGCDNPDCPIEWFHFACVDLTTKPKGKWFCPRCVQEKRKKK
Chain of UniProt Q9NYL2 (Q9NYL2 whole entry, looked up): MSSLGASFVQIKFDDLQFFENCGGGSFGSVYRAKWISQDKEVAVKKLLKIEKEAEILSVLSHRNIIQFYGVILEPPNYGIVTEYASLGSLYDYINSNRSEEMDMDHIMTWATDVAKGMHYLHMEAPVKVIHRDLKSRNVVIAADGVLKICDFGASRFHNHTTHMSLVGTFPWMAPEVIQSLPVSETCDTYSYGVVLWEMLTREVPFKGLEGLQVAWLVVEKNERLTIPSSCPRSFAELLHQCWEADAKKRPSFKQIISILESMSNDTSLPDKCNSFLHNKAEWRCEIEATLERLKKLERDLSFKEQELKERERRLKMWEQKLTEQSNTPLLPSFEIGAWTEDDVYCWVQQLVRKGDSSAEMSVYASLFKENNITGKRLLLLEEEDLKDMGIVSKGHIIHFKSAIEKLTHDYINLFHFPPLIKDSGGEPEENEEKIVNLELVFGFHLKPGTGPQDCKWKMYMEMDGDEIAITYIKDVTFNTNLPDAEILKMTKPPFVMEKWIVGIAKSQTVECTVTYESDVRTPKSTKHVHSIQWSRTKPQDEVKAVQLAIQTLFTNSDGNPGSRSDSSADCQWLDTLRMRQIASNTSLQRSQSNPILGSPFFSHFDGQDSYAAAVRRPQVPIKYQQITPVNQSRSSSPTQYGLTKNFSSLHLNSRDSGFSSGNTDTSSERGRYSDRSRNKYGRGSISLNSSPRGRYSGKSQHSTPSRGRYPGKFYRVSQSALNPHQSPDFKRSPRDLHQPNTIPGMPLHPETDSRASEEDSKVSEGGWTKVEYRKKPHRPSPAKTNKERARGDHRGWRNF
Chain of UniProt Q86X29 (Q86X29 whole entry, looked up): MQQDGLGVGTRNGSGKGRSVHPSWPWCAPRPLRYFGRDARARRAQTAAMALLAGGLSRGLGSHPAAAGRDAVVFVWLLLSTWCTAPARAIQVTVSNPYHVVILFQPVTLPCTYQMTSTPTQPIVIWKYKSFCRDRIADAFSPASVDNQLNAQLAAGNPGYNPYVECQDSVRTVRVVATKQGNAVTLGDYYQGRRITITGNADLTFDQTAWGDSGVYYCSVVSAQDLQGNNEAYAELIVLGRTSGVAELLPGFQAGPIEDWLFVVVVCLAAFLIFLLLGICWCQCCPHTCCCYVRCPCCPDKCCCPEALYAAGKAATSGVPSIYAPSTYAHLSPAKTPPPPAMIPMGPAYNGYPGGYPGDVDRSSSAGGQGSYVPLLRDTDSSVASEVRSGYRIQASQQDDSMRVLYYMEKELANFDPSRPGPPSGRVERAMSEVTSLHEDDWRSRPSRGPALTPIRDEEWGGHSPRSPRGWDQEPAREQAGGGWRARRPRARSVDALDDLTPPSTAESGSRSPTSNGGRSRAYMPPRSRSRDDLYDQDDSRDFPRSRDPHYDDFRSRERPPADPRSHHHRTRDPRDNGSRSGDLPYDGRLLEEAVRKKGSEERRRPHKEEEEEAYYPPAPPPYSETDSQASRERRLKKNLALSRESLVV
Chain of UniProt Q9NVC6 (Q9NVC6 whole entry, looked up): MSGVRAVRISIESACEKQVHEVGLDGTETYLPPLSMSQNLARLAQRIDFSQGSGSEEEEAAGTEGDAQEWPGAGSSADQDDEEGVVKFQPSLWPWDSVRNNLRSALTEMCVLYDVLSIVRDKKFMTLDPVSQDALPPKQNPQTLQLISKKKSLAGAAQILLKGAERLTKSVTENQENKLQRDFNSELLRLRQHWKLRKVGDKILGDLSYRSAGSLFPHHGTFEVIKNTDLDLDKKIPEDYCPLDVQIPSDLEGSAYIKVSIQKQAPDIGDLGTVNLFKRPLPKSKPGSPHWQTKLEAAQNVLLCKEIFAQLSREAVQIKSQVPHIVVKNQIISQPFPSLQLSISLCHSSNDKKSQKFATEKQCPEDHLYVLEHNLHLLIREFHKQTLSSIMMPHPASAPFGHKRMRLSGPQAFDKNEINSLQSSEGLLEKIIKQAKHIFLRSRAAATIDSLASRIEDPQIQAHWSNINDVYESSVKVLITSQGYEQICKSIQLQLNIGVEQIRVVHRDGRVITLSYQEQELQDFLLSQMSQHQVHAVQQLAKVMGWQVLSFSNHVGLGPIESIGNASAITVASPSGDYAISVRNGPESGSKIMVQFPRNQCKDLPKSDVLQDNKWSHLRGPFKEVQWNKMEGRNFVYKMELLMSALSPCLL
Chain of UniProt P17936 (P17936 whole entry, looked up): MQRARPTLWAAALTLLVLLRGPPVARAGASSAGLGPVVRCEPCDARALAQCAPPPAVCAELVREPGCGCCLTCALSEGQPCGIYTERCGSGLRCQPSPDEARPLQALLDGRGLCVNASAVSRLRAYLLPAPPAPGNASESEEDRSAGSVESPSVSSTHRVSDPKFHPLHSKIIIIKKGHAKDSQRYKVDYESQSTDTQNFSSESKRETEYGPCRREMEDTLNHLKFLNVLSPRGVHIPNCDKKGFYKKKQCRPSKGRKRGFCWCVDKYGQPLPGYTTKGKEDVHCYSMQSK

Target	log2 fold change
MAGED1 isoform 2 (UniProt Q9Y5V3)	-0.104 (inactive)
LYN isoform 2 (UniProt P07948)	0.075 (inactive)
LSR isoform 3 (UniProt Q86X29)	0.101 (inactive)
IKZF1 (UniProt R9R4D9)	-0.119 (inactive)
MAP4K2 (UniProt Q12851)	-0.048 (inactive)
MAPRE3 isoform 2 (UniProt Q9UPY8)	0.201 (inactive)
IGFBP3 isoform 2 (UniProt P17936)	-0.087 (inactive)
ING5 (UniProt Q8WYH8)	0.045 (inactive)
LRFN1 (UniProt Q9P244)	-0.026 (inactive)
MED17 (UniProt Q9NVC6)	0.077 (inactive)
LUM (UniProt P51884)	0.055 (inactive)
MAP3K20 isoform 2 (UniProt Q9NYL2)	0.138 (inactive)
INTS5 (UniProt Q6P9B9)	-0.145 (inactive)
ITPRID2 (UniProt P28290)	-0.056 (inactive)
MED29 (UniProt Q9NX70)	0.169 (inactive)
MAP4 isoform 5 (UniProt P27816)	0.066 (inactive)
KIZ (UniProt Q2M2Z5)	0.217 (inactive)
ITGA2B (UniProt P08514)	0.073 (inactive)
MARCHF3 (UniProt Q86UD3)	0.001 (inactive)

Compound: FC(F)(F)c1ccc(/C=C/c2nc(COc3ccc(CCCCn4ccnn4)cc3)co2)cc1 [mubritinib]
Assay: as above
How it was run: as §1

Target	log2 fold change
LEPROT (UniProt O15243)	0.041 (inactive)
IKZF1 isoform 2 (UniProt Q13422)	-0.024 (inactive)
ILF3 (UniProt Q12906)	-0.074 (inactive)
LIN52 (UniProt Q52LA3)	-0.117 (inactive)
LSR isoform 3 (UniProt Q86X29)	0.435 (inactive)
LOX (UniProt P28300)	-0.017 (inactive)
ING5 (UniProt Q8WYH8)	0.206 (inactive)
MED17 (UniProt Q9NVC6)	0.015 (inactive)
MAP3K20 isoform 2 (UniProt Q9NYL2)	-0.134 (inactive)
INTS5 (UniProt Q6P9B9)	0.23 (inactive)
MED29 (UniProt Q9NX70)	-0.136 (inactive)
MAP4K4 isoform 6 (UniProt O95819)	0.02 (inactive)
MAP4 isoform 5 (UniProt P27816)	0.027 (inactive)
KIF1B isoform 3 (UniProt O60333)	0.168 (inactive)
